AmpC detergent: inhibitors of E. coli AmpC beta-lactamase with detergent; P00811; AmpC hydrolysis of nitrocefin, absorbance 480 nm, 0.01% Triton; Potency, µM (top dose mostly 114 µM), hits mostly inhibitors; actives 0.041% (n = 370,000); further: nearly all actives have a fitted effect of over 25% in size
Target sequence (P00811 whole entry, looked up): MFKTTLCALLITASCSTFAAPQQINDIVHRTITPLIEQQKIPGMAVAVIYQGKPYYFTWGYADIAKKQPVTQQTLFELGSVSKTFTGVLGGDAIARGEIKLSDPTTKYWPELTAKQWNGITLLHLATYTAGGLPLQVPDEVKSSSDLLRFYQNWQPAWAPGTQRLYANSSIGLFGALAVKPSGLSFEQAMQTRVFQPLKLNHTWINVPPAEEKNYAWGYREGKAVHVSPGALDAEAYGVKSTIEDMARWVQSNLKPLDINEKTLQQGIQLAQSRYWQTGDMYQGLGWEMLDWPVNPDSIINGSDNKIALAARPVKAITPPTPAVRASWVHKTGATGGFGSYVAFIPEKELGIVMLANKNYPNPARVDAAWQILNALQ
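20 mM phosphate pH 7.0 + 0.01% (detergent screen) or 0.0001% Triton X-100; 5.3 nM AmpC reagent; cpd preinc 15 min RT; nitrocefin (800 uM stock) to start; A480 q20 s × 4 min; Activity was normalised to no-enzyme and no-compound control wells.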
AMA1-RON2 inh: disrupts binding of P. falciparum AMA1 to RON2; AlphaScreen AMA1-biotinylated RON2 peptide binding; actives 0.2% (n = 360,000); Potency, µM (doses to about 58.2 µM), hits mostly inhibitors; further: nearly all actives have a fitted effect of over 45% in size
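AMA1 (3D7) with his tag at 25 nM final met compounds first, then biotinylated RON2 peptide at 25 nM; detection used donor plus acceptor beads, 10 µg/mL apiece, read by AlphaScreen after 30 min at room temperature.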
Cycloheximide cs: affects cycloheximide protein synthesis inhibition readout, counter-screen; cell reporter, cycloheximide protein synthesis inhibition counterscreen; max response, %; actives 12% (n = 300,000); AID 2314; in the data active means max response mostly above about 13%, no sharp cut-off; inactive means mostly below about 14%; further: read at 38.3 µM for the half of the compounds with a filed dose
SARS PLP yeast: blocks SARS-CoV papain-like protease in a yeast assay; S. cerevisiae expressing SARS-CoV PLpro, growth rescue; Potency, µM (highest dose often 32.9 µM), hits mostly activators; actives 0.19% (n = 330,000); AID 485353; calls by dose curve; further: nearly all actives have a fitted effect of over 55% in size
Shiga inhibitor: blocks Shiga toxin action in Vero cells; inhibition, % at 38.7 µM; actives 9.2% (n = 290,000); Vero cells, Shiga toxin protein synthesis inhibition reporter; AID 2315; in the data active means inhibition mostly above about 28%, no sharp cut-off; inactive means mostly below about 43%
AmpC no deterg: AmpC beta-lactamase inhibition without detergent; actives 0.52% (n = 330,000); P00811; AmpC nitrocefin hydrolysis, absorbance 480 nm, 0.0001% Triton; Potency, µM (series often up to 57.1 µM), hits mostly inhibitors; further: nearly all actives have a fitted effect of over 20% in size
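AmpC (5.3 nM in the dispensed reagent) in 20 mM phosphate pH 7.0 with 0.01% (detergent screen) or 0.0001% Triton X-100 was preincubated with compounds for 15 min at room temperature. Nitrocefin was then added from an 800 uM solution, and hydrolysis was followed at 480 nm.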
Large screens that a line does not name were inactive. The sample as a whole holds a higher share of hits than the screen did. Unless noted, the call rests on the fitted dose curve; in most records, active means well fitted curve in the direction sought with a large enough effect; inconclusive means small, poorly fitted or top-dose-only effect, or another doubt; inactive means no such curve, though single readings can be large; an effect the other way counts as inactive or inconclusive.

CN=CC1=C(O)CC(C)(C)CC1=O	none
COC(=O)C1CCN(Cc2nnc(-c3ccccc3)o2)CC1	Cycloheximide cs 24, Shiga inhibitor 59
Cn1cc(CCC(=O)N2CCCC(C(=O)c3cccc4ccccc34)C2)cn1 (centres undefined)	Cycloheximide cs 36
O=c1c(N2CCCCC2)coc2ccccc12	Cycloheximide cs 19.9
Cc1ccc(S(=O)(=O)N2CCOCC2)cc1C(=O)Nc1ccncc1	none (no result: Cycloheximide cs, Shiga inhibitor)
CCc1ccc(NC(=O)CSc2nnc(-c3cnccn3)n2C)cc1	none
Cc1ccc(OCC(=O)Nc2ccc(NC(=O)c3ccco3)cc2)c(C)c1	none
COCCN1Cc2cccc(C(=O)NCc3ccccc3OC)c2C1=O	AMA1-RON2 inh inconclusive
S=C(NCc1ccco1)Nc1ccc(Cl)c(Cl)c1	Cycloheximide cs 31
O=C(CNC(=O)c1ccc2c(c1)OCCO2)N/N=C/c1ccc(Cl)cc1	none
COc1ccc2c(c1)CC/C(=C\C=C\c1ccccc1OC)C2=O	Cycloheximide cs 38, Shiga inhibitor 89
N#Cc1cc2c(nc1SCC(N)=O)CCCCC2	Cycloheximide cs 18
Cc1[nH]n(-c2ccccc2)c(=O)c1/C=N/N(C)c1ccccc1	Shiga inhibitor 45
COc1ccc(C(=O)N2CCCC(c3nc(-c4cc(OC)c(OC)c(OC)c4)no3)C2)cc1 (centres undefined)	none
Cc1nn(Cc2c(F)c(F)c(F)c(F)c2F)c(C)c1NC(=O)c1cccc(COc2ccccc2Cl)c1	Cycloheximide cs 68.6, Shiga inhibitor 161.9
COc1cccc(NC(=O)c2ccco2)c1	Cycloheximide cs 35.8, Shiga inhibitor 85.9
COc1ccc(Cl)c2sc(NC(=O)c3ccc(S(=O)(=O)N4CCCC4)cc3)nc12	none (no result: AMA1-RON2 inh, Cycloheximide cs, SARS PLP yeast, Shiga inhibitor, AmpC no deterg)
O=C1c2ccccc2C(=O)N1CCc1c[nH]c2ccccc12	Cycloheximide cs 48, Shiga inhibitor 95
O=C(CNCc1ccc(Cl)cc1)Nc1ccc(C(=O)N2CCCCC2)cc1	none
Cc1cc(=O)[nH]c(N/N=C/c2c[nH]c3ccccc23)n1	Cycloheximide cs 29
CN(CCN1CCc2ccccc2C1)Cc1nc(-c2ccc3c(c2)OCO3)no1	none
O=C(NCC1CC1)Nc1ccc(Cl)cc1	Cycloheximide cs 32.0, Shiga inhibitor 70.4
CC1CCN(CC(=O)Nc2ccc(Cl)cc2[N+](=O)[O-])CC1	AMA1-RON2 inh inconclusive, Cycloheximide cs 18
Cc1ccc(CSC2=Nc3ccccc3C3=NC(CC(=O)NCc4ccco4)C(=O)N23)cc1 (centres undefined)	Cycloheximide cs 38, Shiga inhibitor 68
Cc1ccc(N=C2CCCN2Cc2ccccc2)c(C#N)c1	Cycloheximide cs 17.5, Shiga inhibitor active
Cc1ccc(S(=O)(=O)NC(CC(C)C)C(=O)Oc2ccc3c4c(c(=O)oc3c2)CCC4)cc1 (centres undefined)	none
Cc1ccc(C(=O)NNC(=O)c2ccco2)cc1	Cycloheximide cs 39, Shiga inhibitor active
CCC1(C)NC(=O)N(/N=C/c2ccc(C)s2)C1=O (centres undefined)	Cycloheximide cs 46, Shiga inhibitor 47
O=C(N/N=C/c1ccc(OC(F)F)cc1)c1ccc(CSc2nc3ccccc3[nH]2)cc1	SARS PLP yeast inconclusive
COc1ccc(C2Nc3ccccc3C(=O)N2c2ccc(C)cc2)cc1Cn1nc(C)c([N+](=O)[O-])c1C (centres undefined)	Cycloheximide cs 47
CC(NC(=O)CCc1nnc(C2CCCCC2)o1)c1ccc(F)cc1 (centres undefined)	none
Cc1nc(SCC(=O)c2c[nH]c3ccccc23)n[nH]1	none
CCN(CC)Cc1c(O)ccc2c1O/C(=C\C=C\c1ccccc1)C2=O	Cycloheximide cs 16, Shiga inhibitor 106
O=C(CCN1CCC(c2ccccc2)C1)c1ccc2c(c1)OCCO2 (centres undefined)	Cycloheximide cs 13
O=C(Nn1cnc2ccccc2c1=O)c1ccccc1F	Cycloheximide cs 11
N#CC1(c2ccc(NC(=O)c3ccccc3)cc2)CCCC1	Cycloheximide cs 47, Shiga inhibitor 135 (no result: AMA1-RON2 inh)
CCc1ccc(NC(=O)C(CC)c2ccccc2)cc1 (centres undefined)	AmpC detergent inconclusive
CN(C(=O)c1ccccc1C(=O)OCC(=O)Nc1ccc(OC(F)F)cc1)c1ccccc1	AmpC detergent inconclusive (no result: Cycloheximide cs, Shiga inhibitor)
Nc1nc(-c2ccc([N+](=O)[O-])cc2)cs1	none
CCC(CC)c1nnc(NC(=O)C23CC4CC(CC(NC(C)=O)(C4)C2)C3)s1	none
O=C(Nc1ccccc1)Nc1sccc1-c1nc2ccccc2s1	Shiga inhibitor 63, AmpC no deterg 14µM
COc1ccc(OCc2nc(-c3ccc(-n4cccc4)cc3)no2)cc1	none (no result: AMA1-RON2 inh, Cycloheximide cs, SARS PLP yeast, Shiga inhibitor, AmpC no deterg)
O=C(CSc1ccc(F)cc1)Nc1ccccc1Br	Cycloheximide cs 33
N/C(Cc1cccc2ccccc12)=N\OC(=O)c1cccs1	none
Cc1ccc(NC(=O)c2ccc(NC(=O)c3ccccc3)cc2)cc1C	Cycloheximide cs 46, Shiga inhibitor 56
CCC(C(=O)Nc1ccc(S(=O)(=O)N(C)C2CCN(C)CC2)cc1)c1ccccc1 (centres undefined)	none (no result: Cycloheximide cs, Shiga inhibitor)
O=C(Nc1nc2c(Br)cccc2s1)C1CC1	AmpC detergent inconclusive, Cycloheximide cs 18
CC(=O)c1ccc(NC(=O)c2sc3nc(C)c(C)c(C)c3c2N)cc1	Cycloheximide cs 54, Shiga inhibitor 115
Cc1ccc(/C=C2/SC(=Nc3ccc(F)cc3)NC2=O)s1	none
Nc1nc(-c2ccc(Br)cc2)cs1	Cycloheximide cs 20, Shiga inhibitor 88, AmpC no deterg inconclusive
CCS(=O)(=O)c1ccc(O)c(NC(=O)Nc2cccc3ccccc23)c1	none
O=C(O)COc1ccc2c(c1)O/C(=C\c1cccs1)C2=O	none
N#C/C(=C/c1ccc(Sc2nc3ccccc3[nH]2)o1)c1cccc(F)c1	AmpC detergent inconclusive
Cc1ccc2nc(NCCNC(=O)c3ccccc3)c(C#N)cc2c1	none (no result: Shiga inhibitor)
CC(C)=CC(=O)OCC(=O)Nc1cccc([N+](=O)[O-])c1	none
Cc1ccccc1NCC(=O)c1ccc(Br)cc1	none
O=C(Nc1ccccc1Cc1ccccc1)c1ccccc1F	none
COc1ccc(N2C[C@H](C)[C@@H](CC(=O)Nc3ccccc3)C2=O)cc1	none (no result: AmpC detergent, Cycloheximide cs, SARS PLP yeast, Shiga inhibitor, AmpC no deterg)
O=C(Cc1ccc(F)cc1)N/N=C/c1ccc(-c2ccc(Cl)c(C(=O)O)c2)o1	none
CC(C)NC(=O)c1noc2cc([N+](=O)[O-])ccc12	Cycloheximide cs 12, Shiga inhibitor 104
COc1ccc2c(c1)nc1n2CN(CC2CCCO2)CN1Cc1ccccc1 (centres undefined)	Cycloheximide cs 32, Shiga inhibitor 49 (no result: AMA1-RON2 inh)
CC(=O)c1ccc(OCc2cc(C(=O)N(C)C3CCOC3)no2)cc1 (centres undefined)	none
O=C(CN1CCOCC1)Nc1ccc2c(c1)OCCO2	AMA1-RON2 inh inconclusive, Cycloheximide cs 16, Shiga inhibitor 50
O=C1CSC(=Nc2ccccc2Cl)N1	Cycloheximide cs 16.5
Cc1cc(C(=O)Nc2sc(C)c(C)c2C#N)c(C)o1	none
CN(C)S(=O)(=O)c1ccc(C(=O)Nc2nc3ccccc3[nH]2)cc1	Cycloheximide cs 36.4, Shiga inhibitor 79.9
O=C(N/N=C/c1cccc(Cl)c1)C1CCCC1	Cycloheximide cs 35.2, SARS PLP yeast inconclusive, Shiga inhibitor 54.4
